Laboratory results taken from PubChem BioAssay (NCATS).
Values joined by “and” are separate entries in the source; they are usually repeats but may differ in a detail not shown here. Equal values may be shown once. Records with an inconclusive call do not appear. Active and inactive are the calls of the source. Unless noted, calls come from the whole dose curve; as a rule, active = well fitted curve in the direction sought with a large enough effect; inconclusive = small, poorly fitted or top-dose-only effect, or another doubt; inactive = no such curve, though single readings can be large; an effect the other way counts as inactive or inconclusive.

Key:
[1] = biological target: T1, Hexokinase-4 (Homo sapiens) + Glucokinase regulatory protein (Homo sapiens) (UniProt P35557+Q14397); test: qHTS assay for inhibitors of recombinant human GCK-GKRP interaction: Diaphorase-coupled assay (AID 743205)
Method in brief: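 25 mM Hepes pH 7.6, 5 mM glucose, 0.4 mM ATP, 4 U/ml G6PDH; 10 nM each GST-GCK/FLAG-GKRP. Kinetic fluorescence read, 1/min × 30 min. Normalized: DMSO ± enzyme = max/min.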

[2] = biological target: T1, Hexokinase-4 (Homo sapiens) + Glucokinase regulatory protein (Homo sapiens); test: qHTS assay for inhibitors of recombinant human GCK-GKRP interaction: ADP-Glo assay (AID 743206);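 note: plate controls were DMSO plus enzyme for no effect and no enzyme for full effect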
Method in brief: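 GST-GCK and FLAG-GKRP (15 nM each in the dispensed mix, with 2 uM S6P) react with 0.4 mM ATP and 5 mM glucose (final) in Hepes pH 7.6 for 60 min at room temperature. ADP is measured by ADP-Glo luminescence.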

[3] = biological target: T1, Hexokinase-4 (Homo sapiens) + Glucokinase regulatory protein (Homo sapiens); test: qHTS assay for inhibitors of recombinant human GCK-GKRP interaction: HTRF assay (AID 743207);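 note: 0% = DMSO with GCK present and -100% = DMSO wells lacking GCK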
Method in brief: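 5 nM GST-GCK + 5 nM FLAG-GKRP + 2 uM S6P, pH 7.1 buffer (25 mM Hepes, 2 mM MgCl2, 25 mM KCl, 1 mM DTT, Tween/BSA); pin-transferred cpd; anti-FLAG XL665/anti-GST K; 60 min RT; HTRF.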

[4] = qHTS Assay for Identifying Gametocytocidal Compounds (AID 743244);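 note: % is set by controls: 0 for no effect and ±100 for the full control effect; actives lower the fluorescent signal which means gametocytes are killed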; settings: P. falciparum 3D7 stage III-V gametocytes, alamarBlue, 72 h; max response: stronger effect = lower value
Method in brief: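 Viability read-out was resazurin reduction (alamarBlue, 24 h) measured at Ex 525/Em 598 nm. Beforehand, late-stage (III-V) 3D7 P. falciparum gametocytes at 20,000 cells/well were incubated with compound 72 h at 37C under 5% CO2.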

[5] = qHTS profiling of the MIPE4 collection as inhibitors of Plasmodium falciparum (3D7) proliferation (AID 743344; call rule not given here;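 note: scaled between DMSO vehicle wells and 0.29 µM artemisinin as full inhibition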); settings: P. falciparum 3D7 in erythrocytes, SYBR Green DNA fluorescence, 72 h; at 28.5 µM (top of the series) unless noted
Method in brief: (§1)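 Erythrocytes infected with P. falciparum (0.3% parasitemia, 2.5% hematocrit) incubated with compounds 72 h at 37 C, 5% CO2. Lysis with saponin/Triton buffer containing SYBR Green I, overnight at room temperature in the dark; DNA fluorescence (485/535 nm) normalised to 0.29 uM artemisinin and DMSO.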

[6] = qHTS profiling of the MIPE4 collection as inhibitors of Plasmodium falciparum (DD2) proliferation (AID 743345; call rule not given here); settings: P. falciparum Dd2 in erythrocytes, SYBR Green DNA, 72 h; at 28.5 µM (top of the series) unless noted
Method in brief: as §1

[7] = qHTS profiling of the MIPE4 collection as inhibitors of Plasmodium falciparum (DD2) proliferation (Rep 2) (AID 743346; call rule not given here); settings: P. falciparum Dd2 in erythrocytes, SYBR Green DNA, 72 h; at 28.5 µM (top of the series) unless noted
Method in brief: as §1

[8] = qHTS profiling of the MIPE4 collection as inhibitors of Plasmodium falciparum (HB3) proliferation (AID 743347; call rule not given here;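 note: plate controls were DMSO vehicle wells for no effect and artemisinin wells for full effect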); settings: P. falciparum HB3 in erythrocytes, SYBR Green DNA, 72 h; at 28.5 µM (top of the series) unless noted
Method in brief: as §1

[9] = High-throughput drug toxicity screening in the BPDCN cell line Cal-1 (AID 1224825; call rule not given here); settings: Cal-1 BPDCN cell viability, qHTS; at 45.8 µM (top of the series) unless noted
Method in brief: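 Exponentially growing Cal-1 cells, 500 per well in phenol red-free RPMI with 10% FBS, were exposed to compounds for 48 h at 37 °C, 5% CO2. Viability was read by CellTiter-Glo luminescence and normalised to DMSO (100%) and 9.2 uM bortezomib (0%).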

[10] = qHTS assay for measurement of the activity of small molecule inhibitors on Zika virus induced Caspase-3 activity in human iPSC derived neural progenitor cells (hNPCs) (AID 1224857); note: % of control where 0% means no effect; nearly all actives have a fitted effect of over 65% in size
Method in brief: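 Percent inhibition of virus-induced caspase-3/7 luminescence (Caspase-Glo), scaled between uninfected cells and Zika-infected cells. hNPCs received compound 1 hr before ZIKV at 2 FFU/cell, with 6 hours infection at 37 C.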

[11] = qHTS assay for measurement of the activity of small molecule inhibitors on Zika virus induced Caspase-3 activity in human astrocytoma cells (AID 1224859);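 note: plate controls were ZIKV-infected untreated cells for no effect and uninfected cells for full effect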
Method in brief: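 Luminescent caspase-3/7 read-out (30 min reagent, room temperature) in human SNB-19 cells infected 6 h with ZIKV (2 FFU/cell) after 1 h compound pre-incubation; Data were normalised to uninfected and infected wells.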

[12] = qHTS assay for small molecule agonists of the antioxidant response element (ARE) signaling pathway measured by Nrf2-dependant transcriptional activity (AID 720636; active = well fitted curve in the direction sought with a large enough effect in the repeat runs; an effect the other way counts as inactive or inconclusive;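 note: HepG2 cells with an ARE-driven luciferase reporter; % of control where 0% means no effect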)
Method in brief: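 ONE-Glo luminescence, read 30 min after reagent addition at room temperature, reflected ARE reporter activity in HepG2 cells that had been incubated with compound for 16 hr at 37 C in 1% dialyzed FBS.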

[13] = qHTS assay for small molecule antagonists of the retinoid-related orphan receptor gamma (ROR-gamma) signaling pathway - cell viability counter screen (AID 720652; active = well fitted curve in the direction sought with a large enough effect in the repeat runs; an effect the other way counts as inactive or inconclusive;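 note: potency is the fitted concentration of half-maximal effect; compound exposure lasted 16 hr before ATP read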)
Method in brief: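 Counter screen in CHO cells carrying TET-inducible ROR-gamma and an ROR response element-luciferase reporter; cells plated 5 hr, compound pinned, doxycycline added, then 16 hr at 37 C. Viability read as intracellular ATP by CellTiter-Glo luminescence.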

[14] = qHTS assay for small molecule agonists of the antioxidant response element (ARE) signaling pathway measured by Nrf2-dependant transcriptional activity - cell viability counter screen (AID 720653; active = well fitted curve in the direction sought with a large enough effect in the repeat runs; an effect the other way counts as inactive or inconclusive; note: potency is the fitted concentration of half-maximal effect); settings: ARE-bla HepG2 viability, CellTiter-Glo ATP luminescence, 16 h; max response: stronger effect = lower value
Method in brief: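 ARE-bla HepG2 cells (2,000/well) rested 5 hrs at 37C/5% CO2, then exposed to compounds in DMSO for 16 hrs. Viability was read in the same wells as intracellular ATP by luminescence, 30 min at room temperature after reagent addition.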

[15] = qHTS assay for cell viability of HEK293 cells (AID 743288); settings: ATP luminescence (CellTiter-Glo), 18 h; max response: stronger effect = lower value; note: potency is the fitted concentration of half-maximal effect; nearly all actives have a fitted effect of over 50% in size
Method in brief: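 HEK293 parental, 2,000 cells/well; ≥5 h pre-incubation 37 C; pintool compound addition; 18 h, 37 C; CellTiter-Glo 30 min RT; luminescence read.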

[16] = qHTS assay for cell viability of the p53RE-bla HCT-116 cell line (AID 743292); note: potency is the fitted concentration of half-maximal effect; nearly all actives have a fitted effect of over 55% in size
Method in brief: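 After plating at 4,000 cells per well and a 5 h rest at 37 C, HCT-116 cells carrying p53RE-bla received test chemicals in DMSO. Sixteen hours later at 37 C, CellTiter-Glo was added and luminescence recorded following 30 min at room temperature.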

[17] = qHTS profiling for inhibitors of Plasmodium falciparum (3D7) proliferation (AID 743322; call rule not given here;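 note: infected erythrocytes exposed to compound for 72 h before lysis; 100% = DMSO vehicle wells and 0% = 0.29 µM artemisinin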); settings: P. falciparum 3D7 proliferation; at 28.7 µM (top of the series)
Method in brief: as §1

[18] = qHTS profiling for inhibitors of Plasmodium falciparum (DD2) proliferation (AID 743323; call rule not given here); settings: lower = more inhibition; at 28.7 µM (top of the series)
Method in brief: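 Parasite proliferation measured via DNA-dye fluorescence, as uninfected erythrocytes lack DNA. Cultures at 0.3% parasitemia and 2.5% hematocrit incubated 72 h with compound; signal scaled between vehicle and 0.29 uM artemisinin wells.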

[19] = qHTS profiling for inhibitors of Plasmodium falciparum (HB3) proliferation (AID 743324); settings: Plasmodium falciparum HB3 blood-stage proliferation; at 28.7 µM (top of the series);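 note: 100% = DMSO vehicle wells and 0% = artemisinin-treated control wells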
Method in brief: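 P. falciparum HB3 grown in erythrocytes (0.3% parasitemia, 2.5% hematocrit final) with compound for 72 h at 37 C, 5% CO2. Parasite DNA detected by SYBR Green after saponin/triton lysis overnight; normalized to 0.29 uM artemisinin and DMSO.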

T1 sequence (P35557 whole entry, looked up): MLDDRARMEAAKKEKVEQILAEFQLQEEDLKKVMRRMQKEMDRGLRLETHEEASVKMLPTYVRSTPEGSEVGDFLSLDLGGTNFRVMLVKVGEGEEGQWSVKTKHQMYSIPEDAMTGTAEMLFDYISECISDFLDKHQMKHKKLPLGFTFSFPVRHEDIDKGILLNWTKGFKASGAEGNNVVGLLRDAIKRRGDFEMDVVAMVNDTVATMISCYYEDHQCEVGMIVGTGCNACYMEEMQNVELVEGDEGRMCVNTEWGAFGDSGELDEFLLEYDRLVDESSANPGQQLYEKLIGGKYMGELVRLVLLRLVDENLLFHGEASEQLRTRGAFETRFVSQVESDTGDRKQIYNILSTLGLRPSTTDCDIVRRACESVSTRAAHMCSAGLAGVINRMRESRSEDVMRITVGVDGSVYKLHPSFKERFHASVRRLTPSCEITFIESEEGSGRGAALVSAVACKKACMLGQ
T1 sequence (Q14397 whole entry, looked up): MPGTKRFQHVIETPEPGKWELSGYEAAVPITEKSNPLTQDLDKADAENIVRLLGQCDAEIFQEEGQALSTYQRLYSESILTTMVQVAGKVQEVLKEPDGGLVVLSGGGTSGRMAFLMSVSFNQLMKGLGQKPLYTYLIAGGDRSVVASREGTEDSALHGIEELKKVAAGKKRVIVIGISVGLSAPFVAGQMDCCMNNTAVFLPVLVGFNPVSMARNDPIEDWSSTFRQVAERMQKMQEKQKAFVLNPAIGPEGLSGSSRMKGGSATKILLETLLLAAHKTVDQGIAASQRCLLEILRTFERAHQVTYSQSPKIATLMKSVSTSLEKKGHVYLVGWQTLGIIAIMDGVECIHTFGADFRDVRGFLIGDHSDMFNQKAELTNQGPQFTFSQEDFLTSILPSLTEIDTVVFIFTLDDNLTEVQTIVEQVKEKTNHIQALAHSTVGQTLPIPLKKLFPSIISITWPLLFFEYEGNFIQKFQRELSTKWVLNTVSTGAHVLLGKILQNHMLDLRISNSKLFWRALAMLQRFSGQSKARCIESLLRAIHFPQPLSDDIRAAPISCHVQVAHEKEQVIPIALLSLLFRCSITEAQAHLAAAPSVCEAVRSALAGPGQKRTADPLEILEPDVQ

SMILES	outcome [1]	outcome [2]	outcome [3]	max response [4]	parasite growth, % of DMSO control [5]	parasite growth remaining, % of DMSO control (lower = more inhibition) [6]	parasite growth, % of control (lower = inhibition) [7]	growth, % of control [8]	viability (% of control) [9]	Potency [10]	Potency [11]	outcome [12]	Potency [13]	Potency [14]	Potency [15]	Potency [16]	remaining parasite growth % (stronger effect = lower value) [17]	activity, percent of control [18]	remaining proliferation (% of control), lower = more inhibition [19]
CCN1CCCC1CNC(=O)c1cc(S(N)(=O)=O)ccc1OC (stereo not drawn)	inactive	inactive	inactive	13% (inactive)	101%	90.1%	41.9%	70.9%	82.8%	inactive	inactive								
NC(=O)c1cccnc1				0.464% (inactive)	98.2%	97.3%	122%	105%	101%	inactive									
CN(C)c1ccc(C(=C2C=CC(=[N+](C)C)C=C2)c2ccc(N(C)C)cc2)cc1					2.71%	5.08%	6.31%	2.46%	1.42%	inactive	inactive	inactive	10.6 µM (active)	25.1 µM (active) and 12.6 µM (active)	14.1 µM (active) and 11.2 µM (active)	25.1 µM (active) and 35.5 µM (active)			
O=NN(CCCl)C(=O)NC1CCCCC1				-7.36% (inactive)					102%	inactive	inactive								
CCCCS(=N)(=O)CCC(N)C(=O)O (stereo not drawn)	inactive	inactive	inactive	-16.7% (inactive)	102%	94.1%	193%	102%	34.2%	inactive							88.1%	31.7%	88%
O=C(O)C1CCCN(CCC=C(c2ccccc2)c2ccccc2)C1 (stereo not drawn)	inactive	inactive	inactive	17.5% (inactive)	82.1%	103%	72.1%	101%	127%	inactive	inactive								
